In PubChem BioAssay AID1851 (National Center for Advancing Translational Sciences (NCATS), 2009):
Where “and” joins values, the source holds several entries; their conditions need not be identical. Equal values may be shown once. Screen size: about 16,000 compounds; about 2,600 (16%) were called active. Another 20% or so got no clear call; they are omitted. Not all results are given here. Unmarked numbers belong to inactive results. Calls come from the whole dose curve; as a rule, active = well fitted curve in the direction sought with a large enough effect; inconclusive = small, poorly fitted or top-dose-only effect, or effect the other way; inactive = no such curve, though single readings can be large or run the other way. Peptide text beside a SMILES is read from it. * marks the point of attachment. Cbz = O=C(OCc1ccccc1)*

The compounds below were run against Cytochrome P450 2D6 (Homo sapiens) (UniProt P10635) (assay: Cytochrome panel assay with activity outcomes). Conditions: recombinant CYP, pro-luciferin dealkylation, luminescence, p450-cyp2d6; series mostly up to 57.1 µM; activity, negative = inhibition: at the top concentration.
% is set by controls: 0 for no effect and ±100 for the full control effect.

Chain of Cytochrome P450 2D6 (Homo sapiens) (P10635 whole entry, looked up): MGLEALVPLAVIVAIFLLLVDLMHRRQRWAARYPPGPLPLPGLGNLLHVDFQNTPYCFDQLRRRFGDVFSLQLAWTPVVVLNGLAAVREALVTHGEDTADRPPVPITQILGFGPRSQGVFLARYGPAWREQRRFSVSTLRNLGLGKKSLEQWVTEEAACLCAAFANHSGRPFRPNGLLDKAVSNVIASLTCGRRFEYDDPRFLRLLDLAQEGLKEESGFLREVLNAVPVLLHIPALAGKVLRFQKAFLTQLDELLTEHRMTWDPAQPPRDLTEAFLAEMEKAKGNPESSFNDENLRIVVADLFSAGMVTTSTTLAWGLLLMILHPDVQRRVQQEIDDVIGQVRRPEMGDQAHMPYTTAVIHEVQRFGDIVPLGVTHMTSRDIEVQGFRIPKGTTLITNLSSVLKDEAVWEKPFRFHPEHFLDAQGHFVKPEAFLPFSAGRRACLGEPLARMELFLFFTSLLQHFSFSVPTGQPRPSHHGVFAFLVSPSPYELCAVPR

SMILES | activity, negative = inhibition | AC50
COC(=O)[C@@H]1C[C@H]1[C@@H](NC(=O)c1cc(C)nn1C)c1ccccc1 | – | 12.6 µM (active)
OC[C@@H]1O[C@@H](O)[C@H](N=Cc2ccc3c(c2)OCO3)[C@@H](O)[C@@H]1O | 0.161% [at 11.4 µM] | –
Cn1c(N)c(C(=O)CSc2ccc3c(c2)OCCO3)c(=O)n(C)c1=O | -9.58% | –
COc1ccc(/C=N/n2c(C)nnc2C)c(OC)c1 | -1.27% | –
COCCn1c(=O)c(C)nc2cnc(N(C)C)nc21 | 4.47% | –
C=CCOc1cccc(/C=N/NC(=O)C(=O)NCc2ccco2)c1 | -29.4% | –
CN1CCCC2(CCN(C(=O)c3cnccn3)CC2)C1 | -1.38% | –
C#CCCCO/N=C1/C[C@@H](O)[C@@H](O)[C@@H]2[C@@H]3C(=O)N(CCC(=O)OCC)C(=O)[C@H]3CC[C@H]12 | 5.95% [at 11.4 µM] | –
CCCOC(=O)c1c(-c2ccccc2)nc(CC)c(C(=O)SCC)c1CCC | -2.88% | –
CCN(CCO)Cc1csc2cccc(Br)c12 | – | 15.8 µM (active)
Cc1noc(NS(=O)(=O)c2cccc3c(N(C)C)cccc23)c1C | -6% | –
CS(=O)(=O)Nc1cccc(-c2cncnc2-n2ccnc2)c1 | -7.9% | –
C=CCN1C(=O)CN=C1Nc1ccccc1 | 2.01% | –
O=C1C2C3c4ccccc4C(c4ccccc43)C2C(=O)N1c1nc(-c2ccccc2)cs1 (stereo unspecified) | 15% | –
Cc1n[nH]c(=O)[nH]c1=O | -2.55% [at 25.6 µM] | –
CO[C@@H]1COC(=O)C/C=C\[C@H](C)[C@@H](NS(=O)(=O)c2ccc(C)cc2)COC(=O)C/C=C\[C@@H]1C | 1.88% [at 11.4 µM] and 8.18% [at 11.4 µM] | –
N#Cc1c2n(c3c(=S)nc[nH]c13)CCCCC2 | 9.17% | –
Cc1cc(C)c(C#N)c(Oc2ccc(F)cc2)n1 | 9.74% | –
CCOC(=O)c1cnc2c(cnn2C)c1NCCCN(C)C | -15.8% | –
Cc1cc(O)c(/C=N/Nc2cccc(Cl)c2)c(=O)o1 | – | 0.158 µM (active)
CCC(C)[C@H](NC(=O)Nc1ccc(Oc2ccccc2)cc1)C(=O)O (stereo partly specified) | 11.5% | –
CN(Cc1cc(Br)cc(Br)c1O)Cc1c(O)ccc2ccccc12 | – | 1.58 µM (active)
O=C(CSc1nnc(CNc2ccccc2)o1)N1CCCc2ccccc21 | -17.2% | –
COc1ccc(NS(=O)(=O)c2ccc(I)cc2)cc1N1CCN(C)CC1 | -4.44% | –
CC(=O)Nc1ccc(Nc2ncnc3c2cnn3-c2ccccc2)cc1 | -16.2% | –
Cc1cc(OC(=O)c2ccc(Cl)cc2Cl)nc(C)n1 | -22.9% | –

SMILES | activity, negative = inhibition | AC50
CC1CCN(C(=O)Nc2ccc3nsnc3c2)CC1 | 4.11% | –
Cc1ccccc1NC(=O)c1cccc2nc3ccccc3nc12 | -15.8% | –
CCOC(=O)C1=C(N)n2c(s/c(=C\c3ccco3)c2=O)=C(C(=O)OCC)C1c1ccco1 (stereo unspecified) | 21.8% | –
O=Nc1ccc(NOC(=O)c2ccc(Br)cc2)cc1 | 8.91% | –
O=S(=O)(c1ccc(Cl)cc1)c1cnc(-c2cccnc2)nc1-c1ccccc1 | -0.701% | –
CN1CCCN([C@@H](c2ccccc2)c2ccc(Cl)cc2)CC1 | – | 0.251 µM (active)
COc1cc(C)ccc1OCCCOc1ccccc1Br | -13.8% | –
Cc1cccc(N(C)C(=S)Oc2ccc3ccccc3c2)c1 | -2.27% [at 25.6 µM] | –
CCC(=O)Nc1cccc(C(=O)/C=C/c2ccccc2)c1 | -16.4% | –
Cc1ccc(C(=O)N/C(=C/C=C/c2ccccc2)C(=O)NCc2ccco2)cc1 | 7.67% | –
Cc1ccccc1NC(=O)c1ccc(N/N=C/c2ccccc2O)c([N+](=O)[O-])c1 | 7.35% | –
CC[C@H]1CC[C@H]2[C@@H]3CC=C4C[C@H](OC(C)=O)[C@@H](N)C[C@@]4(C)[C@H]3CC[C@@]12C | -4.19% [at 11.4 µM] | –
Cc1ccc2nc(-c3ccccc3)cc(C(=O)NCCCn3ccnc3)c2c1 | – | 5.01 µM (active)
COC(=O)c1c(-c2ccc3ccccc3c2)csc1NC(=O)Cc1ccc(OC)c(OC)c1 | 9.92% | –
C[C@@H](C(=O)Nc1ccc2ccccc2c1)[C@@H]1C[C@@]1(C)[C@@H](NC(=O)c1ccncc1Cl)c1ccccc1 | – | 12.6 µM (active)
O=c1c2ccc([N+](=O)[O-])c3cccc(c32)c2nc3ccccc3n12 | -14.8% | –
Cc1cc(C)c(-c2noc(C(=O)OC(C)(C)C)c2C(=O)OC(C)(C)C)c(C)c1 | -5.04% | –
Cc1nc2c(c(-c3ccccc3)c1C#N)C(=O)c1ccccc1-2 | 15.6% | –
C[C@@H]1c2ccccc2CN1CC1=NCCN1 | -9.96% | –
O=C(NC1CCCCC1)c1sc(=S)n2c1[nH]c(=O)c1ccccc12 | -18.8% | –
CN(C)c1ccc(-c2cncnc2Nc2ccc(F)cc2)cc1 | – | 25.1 µM (active)
CC(C)[C@H](NC(=O)OCc1ccccc1)C(=O)N[C@H](C=O)Cc1ccccc1 (Cbz-Val-Phe-aldehyde) | -11.9% | –
CCNC(=S)NNC(=O)c1cc(C)on1 | 1.44% | –
Cn1c(=O)[nH]c(=O)c2c1nc(NCCCO)n2CCCc1ccccc1 | -3.72% | –
O=C(NCCCN1CCN(c2ccccc2F)CC1)C1CCC(=O)N1C1CCCCC1 (stereo unspecified) | -17.4% | –
O=C(NCC1CCCO1)/C(=C\c1ccco1)NC(=O)c1ccccc1 (stereo unspecified) | 3.99% | –

SMILES | activity, negative = inhibition | AC50
Clc1ccc(CSC2=NCCN2)cc1Cl | – | 3.16 µM (active)
N#CCCn1c(=O)c(-c2cc(F)cc(F)c2)nc2cnc(Nc3ccccc3)nc21 | 1.97% | –
Cc1cnc(CNc2nc(-c3ccc4c(c3)OCO4)nc3ccccc23)cn1 | – | 15.8 µM (active)
Cc1cc(C)n(Cc2ccc(NC(=O)c3ccc(COc4ccccc4Br)cc3)cc2)n1 | -11.6% | –
CC(C)On1c(SC(C)C)nc2ccccc2c1=O | 5.46% | –
CC1CCC(NC(=O)CC(C)(C)Cc2nc3ccccc3c(=O)[nH]2)CC1 (stereo unspecified) | -11.4% | –
CS(=O)(=O)N1CCC[C@@]2(CCN(C(=O)Nc3cccc(F)c3)C2)C1 | 5.14% | –
CC(C)CC(=O)N1CCC(N2CCN(c3ccccc3)CC2)CC1 | -26.8% | –
O=C(O)Cc1c[nH]c2ccc(O)cc12 | 3.43% | –
Clc1ccccc1-c1nc(NC2CCNCC2)c2ccccc2n1 | 2.72% | –
Cc1cnc(CNc2ncnc3ccc(-c4ccc5c(c4)OCO5)cc23)cn1 | – | 12.6 µM (active)
CCOC(=O)C(CC)(CC)C(=O)/C=C/c1ccc(Br)cc1 | 6.41% | –
Cn1cccc1C(=O)N1CCC[C@@]2(CCN(c3ccncc3)C2)C1 | -6.49% | –
CNc1ccnc(-c2c(C)noc2C)n1 | -3.6% | –
OCCNc1ncnc2c1ncn2[C@@H]1O[C@@H](CO)[C@H](O)[C@@H]1O | 3.15% [at 11.4 µM] | –
Cc1cc2nc(C3CCCN(C(=S)Nc4ccccc4)C3)[nH]c2cc1C (stereo unspecified) | -7.35% | –
O=S1(=O)CCN(c2ccccc2CC(c2c[nH]c3ccccc23)c2c[nH]c3ccccc23)CC1 | -18% [at 11.4 µM] | –
CC(=O)Nc1cccc(NC(=O)C2CCCN2C(=O)Nc2ccccc2C)c1 (stereo unspecified) | -10.4% | –
C(=Nc1cnc2ccccc2c1)c1ccc2ccccc2n1 | 1.16% [at 11.4 µM] | –
Cn1nc(C(F)(F)F)c(/C=N/OC(=O)c2ccc(Cl)cc2)c1Cl | – | 15.8 µM (active)
N[C@H](C(=O)O)c1ccc(C(=O)O)cc1 | 3.45% | –
CCCN=C(N)NCCC[C@H](N)C(=O)O | – | 7.94 µM (active)
Cn1cccc1C(=O)N1CCC2(CCCN(c3ccccc3)C2)CC1 | -4.1% | –
COc1ccc2[nH]cc(CCNc3ccnc(-c4ccc(N(C)C)cc4)n3)c2c1 | – | 10 µM (active)
Clc1ccccc1OCCCCN1CCCC1 | – | 11.2 µM (active)
CO[C@H]1COC(=O)C/C=C\[C@@H](C)COC(=O)[C@@H](CCSC)NC(=O)C/C=C\[C@@H]1C | 14% [at 11.4 µM] and 6.2% [at 11.4 µM] | –

SMILES | activity, negative = inhibition | AC50
COc1cc(-c2nnc(SCC(=O)Nc3ccc4c(c3)OCCO4)o2)cc(OC)c1OC | -14.4% | –
Cc1cc(C)c(NC(=O)CS(=O)CC(=O)NCCCc2ccccc2)c(C)c1 (stereo unspecified) | -8.29% | –
COc1cccc(-c2[nH]nc3c2C(c2ccc(C)o2)C(C#N)=C(N)O3)c1 (stereo unspecified) | -18.8% | –
CCn1nnnc1SCC(=O)c1ccc2c(c1)OCCO2 | -25.7% | –
CCCCOC(=O)CSc1nnc(-c2cc(OC)c(OC)c(OC)c2)o1 | -2.6% | –
CCC(=O)Nc1cc2c(cc1C(=O)c1ccccc1)OCCO2 | -0.416% | –
CO/N=C\[C@@H](OC)[C@H](C)/C=C\CC(=O)OC | 9.03% [at 11.4 µM] | –
CCOc1ccc(-c2nn(-c3ccccc3)cc2/C=C(\C#N)S(=O)(=O)c2ccccc2)cc1C | 6.66% | –
CC1CCCC(C)N1C(=O)C1CC(c2ccc(F)cc2)=NO1 (stereo unspecified) | -5.48% | –
O=C1C(C2=NC(C(=O)O)C3C(=O)N(c4ccc(Cl)cc4)C(=O)C23)=C(O)c2ccccc21 (stereo unspecified) | -3.63% | –
O=c1c(-c2cccs2)nc2cnc(Oc3ccccc3)nc2n1C1CC1 | 0.176% | –
O=C(CCCn1c(=S)[nH]c2ccc(Br)cc2c1=O)NCC1CCCO1 (stereo unspecified) | -8.4% | –
Cc1cccc(C)c1OC[C@@H](N)C(C)C | – | 15.8 µM (active)
O=C(c1cnccn1)N1CCC2(CCCN(C(c3ccccc3)c3ccccc3)C2)CC1 | – | 10 µM (active)
CN1CCN(c2ccc([N+](=O)[O-])cc2C(=O)N2CCOCC2)CC1 | 14.8% | –
CCc1cc2cc(C)c(C)cc2nc1SCC(=O)NNC(=O)c1ccco1 | 15.9% | –
COc1cccc(-c2cc(NCc3ccc(OC)cc3OC)ncn2)c1 | – | 12.6 µM (active)
O=C(c1cccc(F)c1)N1CCC[C@@]2(CCN(c3ccncc3)C2)C1 | -2.32% | –
N[C@@H](Cc1[nH]nc2ccccc12)C(=O)O | 3.39% [at 11.4 µM] | –
Nc1c2c(nc3ccccc13)CCC[C@H]2O | -6.84% | –
N#Cc1cccc(NC(=O)N2CCC3(CC2)CCN(C(=O)c2cccc(F)c2)CC3)c1 | -13.4% | –
CCO/C(C)=N/n1c2nc3ccccc3nc2c2c(=O)n(CC(C)C)c(C)nc21 | 18.8% | –
COc1ccc(CCNC(=O)c2ccc3c(=O)n(Cc4ccco4)c(=S)[nH]c3c2)cc1OC | -1.94% | –
